Consider 32 compounds from the supplement of paper PMC10037445.

Test [1] concerns RAW-Dual. Put plainly: NF-kB SEAP reporter activity, fold change vs agonist alone; higher = enhanced NF-kB activity. The procedure, abridged:
(§1)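 Library stock was pin-tooled at 50 nL into 384-well plates of RAW-Dual macrophages (50,000 cells/well, DMEM), followed 1 h later by a PRR agonist, and the cells were kept at 37 °C, 5% CO2. Supernatant collected after 20 hours was read for IRF by QuantiLuc luminescence and for NF-κB by QuantiBlue absorbance at 620 nm. Reporter activity is fold change over agonist-alone wells, and a well counted as cytotoxic when its IncuCyte confluency was below 70% of agonist controls in both mask sets.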

In test [2] the test system is RAW-Dual. Briefly: NF-kB SEAP reporter activity, fold change vs agonist alone; cytotoxicity flag (confluency mask): not cytotoxic; higher = enhanced NF-kB activity. The procedure, abridged: as §1
Test [3] has as its system RAW-Dual. Briefly: NF-kB SEAP reporter activity, fold change vs agonist alone; cytotoxicity flag (confluency mask): cytotoxic (confluency <70% of control); higher = enhanced NF-kB activity. The procedure, abridged:
as §1

[4] abbreviates: library stock concentration (final ~1000-fold dilution): 10 mM, cytotoxicity flag (confluency mask): not cytotoxic, agonist: Imiquimod (TLR7) […].
[5] abbreviates: library stock concentration (final ~1000-fold dilution): 10 mM, cytotoxicity flag (confluency mask): not cytotoxic, agonist: MPLA (TLR4) […].
Setting [6] is: agonist: ODN 1826 (TLR9) 0.5 ug/mL.
Setting [7] is: agonist: Pam2CSK4 (TLR2/6) 0.1 ug/mL.
Setting [8] is: agonist: Pam3CSK4 (TLR2/1) 0.1 ug/mL.

SMILES strings stand for the structures. Several values for one entry are separate records, joined by “and”; a condition that tells them apart may be missing. Equal entries are not always repeated. The full ranking holds about 2,900 compounds; the median of “NF-kB SEAP reporter activity, fold change vs agonist alone” is about 0.99, and the highest 2% start at about 2.6. The list comes from a sample in which the highest values are over-represented; it also holds similar structures and randomly drawn compounds.

For `O=C(c1c(F)ccc(NS(=O)(=O)N2CCC(F)C2)c1F)c1c[nH]c2ncc(-c3cnc(C4CC4)nc3)cc12` (stereo not drawn), the entries for the “NF-kB SEAP reporter activity” value in test [1] (setting [4]) and in test [1] (setting [5]) were 1.12 and 1.52, respectively.
For `CCCS(=O)(=O)Nc1ccc(F)c(C(=O)c2c[nH]c3ncc(-c4ccc(Cl)cc4)cc23)c1F` (library stock concentration (final ~1000-fold dilution): 10 mM), the “NF-kB SEAP reporter activity” value in test [2] (agonist: LPS (TLR4) 0.1 ug/mL) stood at 0.99; in test [2] (setting [6]) it was 0.941; in test [2] (setting [7]) it was 0.4; in test [2] (setting [8]), 0.411.
For the compound `CCCS(=O)(=O)Nc1ccc(F)c(C(=O)c2c[nH]c3ncc(-c4ccc(Cl)cc4)cc23)c1F`, the “NF-kB SEAP reporter activity” value in test [1] (setting [4]) came out at 1.1; in test [1] (setting [5]), 1.3.
Consider `O=C(O)c1ccc(-c2c[nH]c3ncc(-c4ccccc4)cc23)cc1C1CCCC1` (library stock concentration (final ~1000-fold dilution): 10 mM), for which the “NF-kB SEAP reporter activity” value in test [2] (agonist: LPS (TLR4) 0.1 ug/mL) stood at 1.15; in test [2] (setting [6]) it was 0.388; in test [2] (setting [7]) it was 0.646; in test [2] (setting [8]) it was 0.497.
On to `O=C(c1c(F)ccc(NS(=O)(=O)N2CCC(F)C2)c1F)c1c[nH]c2ncc(-c3cnc(C4CC4)nc3)cc12` (stereo not drawn) (library stock concentration (final ~1000-fold dilution): 10 mM), for which the “NF-kB SEAP reporter activity” value in test [2] (agonist: LPS (TLR4) 0.1 ug/mL) was 3.62; in test [2] (setting [6]) it was 1.42; in test [2] (setting [7]), 0.526; in test [2] (setting [8]), 0.5.
As for `COc1ccc(F)c(F)c1C(=O)c1cnc(NC2CCN(S(C)(=O)=O)CC2)nc1N`, the results for the “NF-kB SEAP reporter activity” value in test [1] (setting [4]) and in test [1] (setting [5]) were 0.977 and 0.905, respectively.
In the case of `CCN(C)S(=O)(=O)Nc1ccc(F)c(C(=O)c2c[nH]c3ncc(-c4cnc(C5CC5)nc4)cc23)c1F`, the entries for the “NF-kB SEAP reporter activity” value in test [1] (setting [4]) and in test [1] (setting [5]) were 1.24 and 1.62, respectively.
Regarding `CCN(C)S(=O)(=O)Nc1ccc(F)c(C(=O)c2c[nH]c3ncc(-c4cnc(C5CC5)nc4)cc23)c1F` (library stock concentration (final ~1000-fold dilution): 10 mM), the “NF-kB SEAP reporter activity” value worked out at 3.3 in test [2] (agonist: LPS (TLR4) 0.1 ug/mL), 1.55 in test [2] (setting [6]), 0.469 in test [2] (setting [7]) and 0.764 in test [2] (setting [8]).
As to `O=C(O)c1ccc(-c2c[nH]c3ncc(-c4ccccc4)cc23)cc1C1CCCC1`, the “NF-kB SEAP reporter activity” value in test [1] (setting [4]) is 0.374; in test [1] (setting [5]), 1.16.
The like results for `CCCS(=O)(=O)Nc1ccc(F)c(C(=O)c2c[nH]c3ncc(Cl)cc23)c1F` were, in that order, 0.891 and 1.34.
On to `CCCS(=O)(=O)Nc1ccc(F)c(C(=O)c2c[nH]c3ncc(Cl)cc23)c1F` (library stock concentration (final ~1000-fold dilution): 10 mM), for which the “NF-kB SEAP reporter activity” value worked out at 1.48 in test [2] (agonist: LPS (TLR4) 0.1 ug/mL), 0.781 in test [2] (setting [6]), 0.389 in test [2] (setting [7]) and 0.505 in test [2] (setting [8]).
For the compound `COc1ccc(F)c(F)c1C(=O)c1cnc(NC2CCN(S(C)(=O)=O)CC2)nc1N` (library stock concentration (final ~1000-fold dilution): 10 mM), the “NF-kB SEAP reporter activity” value was 0.194 in test [2] (agonist: LPS (TLR4) 0.1 ug/mL), 0.985 in test [2] (setting [6]), 0.0957 in test [2] (setting [7]) and 1.16 in test [2] (setting [8]).
`CCNC(=O)Nc1ccc(-c2nc3c(c(N4CCOCC4C)n2)CCN(C2COC2)C3)cc1` (stereo not drawn): the “NF-kB SEAP reporter activity” value in test [1] (setting [4]) turned out to be 0.771; in test [1] (setting [5]), 1.23.
Regarding `CCNC(=O)Nc1ccc(-c2nc3c(c(N4CCOCC4C)n2)CCN(C2COC2)C3)cc1` (stereo not drawn) (library stock concentration (final ~1000-fold dilution): 10 mM), the “NF-kB SEAP reporter activity” value in test [2] (agonist: LPS (TLR4) 0.1 ug/mL) turned out to be 0.974; in test [2] (setting [6]), 0.705; in test [2] (setting [7]), 0.395; in test [2] (setting [8]), 0.411.
On to `Cc1nc(NC(=O)N2CCCC2C(N)=O)sc1-c1csc(C(C)(C)C)n1` (stereo not drawn), for which the “NF-kB SEAP reporter activity” value turned out to be 1.01 in test [1] (setting [4]) and 0.941 in test [1] (setting [5]).
For `Cc1nc(NC(=O)N2CCCC2C(N)=O)sc1-c1csc(C(C)(C)C)n1` (stereo not drawn) (library stock concentration (final ~1000-fold dilution): 10 mM), the “NF-kB SEAP reporter activity” value came out at 0.881 in test [2] (agonist: LPS (TLR4) 0.1 ug/mL), 1.41 in test [2] (setting [6]), 1.32 in test [2] (setting [7]) and 1 in test [2] (setting [8]).
Regarding `CC(C)N(CCCNC(=O)Nc1ccc(C(C)(C)C)cc1)CC1OC(n2ccc3c(N)ncnc32)C(O)C1O` (stereo not drawn) (library stock concentration (final ~1000-fold dilution): 10 mM), the “NF-kB SEAP reporter activity” value in test [2] (agonist: LPS (TLR4) 0.1 ug/mL) came to 0.953; in test [2] (setting [6]), 1.05; in test [2] (setting [7]), 0.991; in test [2] (setting [8]), 1.14.
`CC(C)N(CCCNC(=O)Nc1ccc(C(C)(C)C)cc1)CC1OC(n2ccc3c(N)ncnc32)C(O)C1O` (stereo not drawn): the “NF-kB SEAP reporter activity” value in test [1] (setting [4]) turned out to be 1.02; in test [1] (setting [5]), 0.984.
As to `C=C(C)C1CCC2(C(=O)O)CCC3(C)C(CCC4C5(C)CCC(O)C(C)(C)C5CCC43C)C12` (stereo not drawn), the “NF-kB SEAP reporter activity” value came out at 1.04 in test [1] (setting [4]) and 1.1 in test [1] (setting [5]).
As to `C=C(C)C1CCC2(C(=O)O)CCC3(C)C(CCC4C5(C)CCC(O)C(C)(C)C5CCC43C)C12` (stereo not drawn) (library stock concentration (final ~1000-fold dilution): 10 mM), the “NF-kB SEAP reporter activity” value is 1.45 in test [2] (agonist: LPS (TLR4) 0.1 ug/mL), 0.913 in test [2] (setting [6]), 0.832 in test [2] (setting [7]) and 1.14 in test [2] (setting [8]).
On to `CN1CCc2cc(Nc3ncc(C4CC4)c(NCCCNC(=O)C4CCC4)n3)ccc2C1` (library stock concentration (final ~1000-fold dilution): 10 mM), for which the “NF-kB SEAP reporter activity” value in test [3] (agonist: LPS (TLR4) 0.1 ug/mL) is 0.23; in test [3] (setting [6]), 0.207; in test [3] (setting [7]), 0.0969; in test [3] (setting [8]), 0.211.
Regarding `CN1CCc2cc(Nc3ncc(C4CC4)c(NCCCNC(=O)C4CCC4)n3)ccc2C1`, the “NF-kB SEAP reporter activity” value came to 0.243 in test [1] (library stock concentration (final ~1000-fold dilution): 10 mM, cytotoxicity flag (confluency mask): cytotoxic (confluency <70% of control), agonist: Imiquimod (TLR7) […]) and 0.288 in test [1] (library stock concentration (final ~1000-fold dilution): 10 mM, cytotoxicity flag (confluency mask): cytotoxic (confluency <70% of control), agonist: MPLA (TLR4) […]).
Take `O=C(NCCCNc1nc(Nc2cccc(CN3CCOCC3)c2)ncc1C1CC1)C1CCC1` (library stock concentration (final ~1000-fold dilution): 10 mM): the “NF-kB SEAP reporter activity” value in test [2] (agonist: LPS (TLR4) 0.1 ug/mL) is 2.49 and 3.77; in test [2] (setting [6]), 0.595 and 0.333; in test [2] (setting [7]) it was 2.26 and 2.33; in test [2] (setting [8]), 4.25 and 3.71.
Consider `O=C(NCCCNc1nc(Nc2cccc(NC(=O)N3CCCC3)c2)ncc1I)c1cccs1` (library stock concentration (final ~1000-fold dilution): 10 mM), for which the “NF-kB SEAP reporter activity” value is 0.329 and 0.35 in test [3] (agonist: LPS (TLR4) 0.1 ug/mL); 0.729 and 1.48 in test [3] (setting [6]); 0.0917 and 0.128 in test [3] (setting [7]); 0.252 and 0.376 in test [3] (setting [8]).
For the compound `CC(C)(C)c1[nH]cnc1C=c1[nH]c(=O)c(=Cc2ccccc2)[nH]c1=O` (library stock concentration (final ~1000-fold dilution): 10 mM), the “NF-kB SEAP reporter activity” value in test [2] (agonist: LPS (TLR4) 0.1 ug/mL) worked out at 6.1; in test [2] (setting [6]) it was 3.37; in test [2] (setting [7]), 2.02; in test [2] (setting [8]), 2.3.
The like results for `O=c1[nH]cnc2ccccc12` (library stock concentration (final ~1000-fold dilution): 10 mM) were, in that order, 1.14, 0.991, 1.05 and 1.08.
Take `CC(C)(C)c1[nH]cnc1C=c1[nH]c(=O)c(=Cc2ccccc2)[nH]c1=O`: the “NF-kB SEAP reporter activity” value in test [1] (setting [4]) was 2.47; in test [1] (setting [5]) it was 2.5.
The like results for `O=c1[nH]cnc2ccccc12` were, in that order, 0.847 and 0.983.
For `O=C(Nc1ccc(O)c(C(=O)O)c1)c1cccc(NC(=O)c2ccco2)c1` (library stock concentration (final ~1000-fold dilution): 10 mM), the “NF-kB SEAP reporter activity” value in test [2] (agonist: LPS (TLR4) 0.1 ug/mL) amounted to 0.971; in test [2] (setting [6]), 0.895; in test [2] (setting [7]) it was 1.05; in test [2] (setting [8]), 1.06.
On to `O=C(Nc1ccc(O)c(C(=O)O)c1)c1cccc(NC(=O)c2ccco2)c1`, for which the “NF-kB SEAP reporter activity” value in test [1] (setting [4]) was 0.942; in test [1] (setting [5]), 0.969.
Regarding `Cl.Cl.c1cc(-c2nc3ccc(OCCCN4CCCC4)cc3o2)ccc1OCCCN1CCCC1` (library stock concentration (final ~1000-fold dilution): 1 mM), the “NF-kB SEAP reporter activity” value amounted to 0.935 in test [2] (agonist: LPS (TLR4) 0.1 ug/mL), 0.224 in test [2] (setting [6]), 1.11 in test [2] (setting [7]) and 1.06 in test [2] (setting [8]).
As to `Cl.Cl.c1cc(-c2nc3ccc(OCCCN4CCCC4)cc3o2)ccc1OCCCN1CCCC1`, the “NF-kB SEAP reporter activity” value in test [1] (library stock concentration (final ~1000-fold dilution): 1 mM, cytotoxicity flag (confluency mask): not cytotoxic, agonist: Imiquimod (TLR7) […]) is 1.27; in test [1] (library stock concentration (final ~1000-fold dilution): 1 mM, cytotoxicity flag (confluency mask): not cytotoxic, agonist: MPLA (TLR4) […]), 1.08.
